# Rows were chosen to be rich in hits. Some 2.7% of all compounds tested hit in one or more screens of this group.
# HSP90 inh: HSP90 inhibitors, primary screen, cell lysate, luminescence; actives 0.91% (n = 290,000); Heat shock protein HSP 90 (rabbit reticulocyte lysate; luciferase refolding); inhibition, % at 5.6 µM; AID 1789, 2009; Rabbit reticulocyte lysate, luciferase refolding luminescence, 3 h;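 active means inhibition above the screen-wide mean plus 3 SD, computed separately per campaign, cut at about 16% in these data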;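 further: inhibitors lower the luminescence because luciferase stays unfolded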
# SENP8 block-1: human SENP8 protease inhibitors, primary screen, biochemical, fluorescence, Nedd8 protein substrate, uHTS; Sentrin-specific protease 8 (Homo sapiens), Q96LD8; recombinant SENP8; inhibition, % at 20 µM; actives 0.64% (n = 360,000); AID 602440, 2012; in the data active means inhibition mostly above about 40%, no sharp cut-off; inactive means mostly below about 27%
# Target sequence (Q96LD8 whole entry, looked up): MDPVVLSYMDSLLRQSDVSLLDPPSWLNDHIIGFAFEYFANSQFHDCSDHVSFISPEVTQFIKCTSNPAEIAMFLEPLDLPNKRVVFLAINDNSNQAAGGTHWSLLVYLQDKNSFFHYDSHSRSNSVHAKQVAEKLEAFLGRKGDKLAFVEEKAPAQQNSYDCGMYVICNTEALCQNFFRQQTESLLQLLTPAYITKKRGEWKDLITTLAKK
# SENP8 block-2: SENP8 protease inhibitors, primary screen, biochemical, luminescence. Sentrin-specific protease 8 (Homo sapiens), Q96LD8. purified SENP8, Z-RLRGG-aminoluciferin cleavage. inhibition, % at 10 µM. actives 1.2% (n = 330,000); in the data active means inhibition above about 50%
# SENP6 inh: SENP6 protease inhibitors, primary screen, biochemical, luminescence, uHTS; Sentrin-specific protease 6 (Homo sapiens), Q9GZR1; Recombinant SENP6 catalytic domain, aminoluciferin luminescence; inhibition, % at 10 µM; actives 1.8% (n = 330,000); AID 2599, 2010;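 active means inhibition above about 50% at the single tested dose, limit read from the data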
# SENP7 block: SENP7 protease inhibitors, primary screen, biochemical, luminescence, uHTS; Sentrin-specific protease 7 (Homo sapiens), Q9BQF6; recombinant SENP7, Z-RLRGG-aminoluciferin luminescence, 40 min; inhibition, % at 5 µM; actives 1.5% (n = 330,000);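 active means inhibition above about 50% at the single test dose, limit read from the data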
# Target sequence (Q9BQF6 706-1050 limits assumed): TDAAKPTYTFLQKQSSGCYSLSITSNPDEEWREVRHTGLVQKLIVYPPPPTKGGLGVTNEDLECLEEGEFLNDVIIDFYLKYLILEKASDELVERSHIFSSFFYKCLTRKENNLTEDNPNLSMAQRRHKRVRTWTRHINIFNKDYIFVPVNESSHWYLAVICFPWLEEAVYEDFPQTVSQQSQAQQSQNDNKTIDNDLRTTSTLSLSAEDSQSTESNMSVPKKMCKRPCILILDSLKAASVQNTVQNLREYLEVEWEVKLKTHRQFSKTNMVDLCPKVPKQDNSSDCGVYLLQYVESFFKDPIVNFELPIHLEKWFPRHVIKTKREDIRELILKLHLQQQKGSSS
# SENP8 conf: human SENP8 protease inhibitors, confirmation, biochemical, Nedd8 protein substrate, single concentration | purified SENP8, Nedd8-AMC/pro-Nedd8 cleavage fluorescence, 30 min | inhibition, % at 25 µM | shares compounds with SENP8 block-1 | AID 624319, 2012 | actives 15% (n = 1,400); in the data active means inhibition mostly above about 39%, no sharp cut-off; inactive means mostly below about 34%
# Hits are given with their value; n = inactive; x = not tested or not shown.
SMILES,HSP90 inh,SENP8 block-1,SENP8 block-2,SENP6 inh,SENP7 block,SENP8 conf
Cc1onc(-c2c(F)cccc2Cl)c1C(=O)NCCCN1CCOCC1,n,n,n,n,n,x
CN(CCO)c1cc(Sc2nc3ccccc3s2)c2nonc2c1[N+](=O)[O-],n,55,n,n,n,n
CC1=NCCN1S(=O)(=O)c1cc(Cl)ccc1Cl,n,48,n,n,n,n
CCn1c2ccccc2c2nnc(NN)nc21,n,n,n,n,n,x
O=C(CCc1nc2ccccc2[nH]1)N1CCc2ccccc2C1,n,45,n,n,n,54
O=C(O)c1ncsc1-c1ccccc1,n,43,n,n,n,n
O=C(Nc1ccccc1N1CCCC1)c1ccc([N+](=O)[O-])o1,n,40,n,n,n,54
O=C(C1CC(c2ccc(F)cc2)=NO1)N1CCc2ccccc2C1 (configuration not stated),n,n,n,n,n,x
O=C(O)/C=C\C(=O)O,x,n,n,n,n,x
COc1ccc(Nc2nc(NN)nc(C)c2[N+](=O)[O-])cc1,n,60,n,n,n,n
COc1cc(C(=O)O/N=C(\N)c2ccccn2)cc(OC)c1OC,n,n,n,n,n,x
COC(=O)CCCC1=CC2=CC(=O)C(C)(OC(=O)c3cccs3)C(=O)C2=CN1CCN1CCOCC1 (configuration not stated),x,51,n,n,n,55
CC(C)n1nnnc1-c1cccc(Cl)c1,n,n,n,n,n,x
Cc1cc(C)n(-c2cc(N3CCN(S(=O)(=O)c4ccc5ccccc5c4)CC3)ccc2[N+](=O)[O-])n1,n,n,n,n,n,x
NC(N)=NC(N)=Nc1ccc(SC(F)(F)F)cc1,n,n,n,n,n,x
O=C(NC1C(=O)NNC1c1ccccc1)c1ccccc1 (configuration not stated),n,55,n,n,n,n
CC(=O)C1=NN(c2ccccc2)C(c2ccc3c(c2)OCO3)N1c1ccc(N2CCOCC2)cc1 (configuration not stated),n,44,n,n,n,n
Cc1cc(=O)oc2cc(NC(=O)c3ccccc3C(=O)O)ccc12,n,n,n,n,n,x
Cc1ccc(N=Nc2c(O)[nH]c3ccc(F)cc23)cc1,n,n,n,n,n,x
Cc1ccccc1NC(=O)c1cccc(C(F)(F)F)c1,n,n,n,n,n,x
C[C@H](NC(=O)c1cc2cc(Cl)ccc2n1C)C(=O)N[C@@H](C(=O)O)c1ccccc1,n,n,n,n,n,x
O=C(O)C1CC(=O)N(C2CCCCC2)C1c1ccccc1 (configuration not stated),n,41,n,n,n,n
CCOC(=O)c1cccc(NC(=O)c2cccs2)c1,n,n,n,n,n,x
O=c1ccc(Br)c[nH]1,n,42,n,n,n,n
COc1ccc(N=Cc2ccccc2O)cc1,x,n,x,x,x,x
SMILES,HSP90 inh,SENP8 block-1,SENP8 block-2,SENP6 inh,SENP7 block,SENP8 conf
COc1ccc(NC(=O)COC(=O)CC2CC3CCC2C3)c([N+](=O)[O-])c1 (configuration not stated),n,40,n,n,n,n
COC(=O)c1c(C(=O)OC)c2cccc3cc(-c4ccccc4)c4ccc1c4n32,n,74,n,n,n,n
CCN1C(=O)c2ccc(C(=O)NCc3ccccc3)cc2C1=O,n,n,n,n,n,x
CCOc1ccc(/C=C/C(=O)Nc2ccc(OC)cc2[N+](=O)[O-])cc1,n,41,n,n,n,n
Cc1ccc(-c2csc(NC(=O)c3cccc([N+](=O)[O-])c3)n2)cc1,n,48,n,n,n,n
Cc1ccc(NC(=O)CC2S/C(=N/c3nccs3)N(C)C2=O)cc1C (configuration not stated),n,n,n,n,n,x
COc1ccc(-c2csc(NC(=O)c3ccc(C(C)(C)C)cc3)c2C(=O)O)cc1,x,x,n,n,n,x
COc1ccc(NS(=O)(=O)c2ccc(C)c(NC(=O)C3CCCO3)c2)cc1 (configuration not stated),x,n,n,n,n,x
COc1cc(/C=N/NC(=S)N/N=C/c2cc(OC)c(OC)c(OC)c2)cc(OC)c1OC,n,n,n,n,n,x
O=c1cc(-c2ccccc2)oc2ccccc12,x,43,n,n,n,n
Cc1nc2ccccc2n1CC(O)COCC1CC=CCC1 (configuration not stated),n,43,n,n,n,n
O=C(O)c1ccc(/C=N/Nc2cccc(C(F)(F)F)c2)cc1,n,n,n,n,n,x
Cc1cc(C)nc(NNS(=O)(=O)c2ccc(F)c(Cl)c2)n1,x,36,n,n,n,n
CCOC(=O)C1=C(N)OC2=C(C(=O)CC(C)C2)C1c1cccnc1 (configuration not stated),n,n,n,n,n,x
Nc1nnc(-c2ccc([N+](=O)[O-])o2)s1,x,37,x,x,x,n
N#Cc1nc(-c2ccco2)oc1N1CCc2ccccc2C1,n,n,n,n,n,x
O=C(CN1C(=O)/C(=C/c2cccc(Br)c2)SC1=S)NC1=NCCS1,n,n,n,n,n,x
S=C(Nc1cccc(Cl)c1)N(CCCN1CCCC1)Cc1cccn1Cc1ccc(Cl)cc1,n,40,n,n,n,n
CCCC(=O)N(Cc1cc2cc(OC)ccc2[nH]c1=O)c1ccc(OC)cc1,x,n,x,x,x,x
O=c1cc(-c2ccc(C(F)(F)F)cc2)oc2ccccc12,x,n,n,n,n,x
COC(=O)c1ccccc1-c1ccc(C(c2c(C)[nH][nH]c2=O)c2c(C)[nH][nH]c2=O)o1,n,50,n,n,n,42
N#Cc1ncc(C(F)(F)F)cc1Sc1ccc(N)cc1,n,45,n,n,n,n
COc1cccc(C2=NOC(C(=O)N3CCc4ccccc4C3)C2)c1 (configuration not stated),n,51,n,n,n,61
Cc1cc(-c2csc(NC(=O)C3=COCCO3)n2)c(C)n1C,x,n,n,n,n,x
Cn1c(SCC(=O)Nc2ccc3c(c2)OCCO3)nnc1-c1ccco1,n,n,n,n,n,x
CC1C/C(=N/Nc2ccc([N+](=O)[O-])cc2[N+](=O)[O-])CC(C)(C)C1 (configuration not stated),n,46,n,n,n,n

# Screens (PubChem BioAssay)
